High-throughput results: PubChem BioAssay, several laboratories
ATG4B inhibitor – ATG4B protease inhibitors, primary screen, biochemical, fluorescence, uHTS. Cysteine protease ATG4B (Homo sapiens), Q9Y4P1. ATG4B cleavage of LC3-PLA2, NBD-HPC fluorescence, 1 h. inhibition, % at 8.33 µM. actives 0.51% (n = 340,000). AID 504462, 2011; in the data active = inhibition above about 40%
MPTP inh – mitochondrial permeability transition pore inhibitors, primary screen, biochemical, isolated mouse mitochondria, absorbance | inhibition, % at 10 µM | AID 602449, 2012 | actives 1.4% (n = 360,000) | Ca2+ swelling absorbance, 30 min;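 active = inhibition of 50% or more, scaled per plate between neutral and stimulator controls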;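 note: 0% = DMSO wells given calcium and 100% = 1 mM EGTA wells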
CendR NRP1 mod – modulators of CendR peptide binding to NRP-1, primary screen, biochemical, fluorescence polarization, uHTS. actives 0.85% (n = 360,000). Neuropilin-1 (Homo sapiens), O14786. FAM-RPARPAR peptide binding to NRP-1. AID 602438, 2012. inhibition, % at 25 µM;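 active = inhibition or corrected inhibition above about 18%, plus a signal ratio from 0.5 to 1.5, limit read from the data, passing the limit was not always enough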
Target sequence (O14786 whole entry, looked up): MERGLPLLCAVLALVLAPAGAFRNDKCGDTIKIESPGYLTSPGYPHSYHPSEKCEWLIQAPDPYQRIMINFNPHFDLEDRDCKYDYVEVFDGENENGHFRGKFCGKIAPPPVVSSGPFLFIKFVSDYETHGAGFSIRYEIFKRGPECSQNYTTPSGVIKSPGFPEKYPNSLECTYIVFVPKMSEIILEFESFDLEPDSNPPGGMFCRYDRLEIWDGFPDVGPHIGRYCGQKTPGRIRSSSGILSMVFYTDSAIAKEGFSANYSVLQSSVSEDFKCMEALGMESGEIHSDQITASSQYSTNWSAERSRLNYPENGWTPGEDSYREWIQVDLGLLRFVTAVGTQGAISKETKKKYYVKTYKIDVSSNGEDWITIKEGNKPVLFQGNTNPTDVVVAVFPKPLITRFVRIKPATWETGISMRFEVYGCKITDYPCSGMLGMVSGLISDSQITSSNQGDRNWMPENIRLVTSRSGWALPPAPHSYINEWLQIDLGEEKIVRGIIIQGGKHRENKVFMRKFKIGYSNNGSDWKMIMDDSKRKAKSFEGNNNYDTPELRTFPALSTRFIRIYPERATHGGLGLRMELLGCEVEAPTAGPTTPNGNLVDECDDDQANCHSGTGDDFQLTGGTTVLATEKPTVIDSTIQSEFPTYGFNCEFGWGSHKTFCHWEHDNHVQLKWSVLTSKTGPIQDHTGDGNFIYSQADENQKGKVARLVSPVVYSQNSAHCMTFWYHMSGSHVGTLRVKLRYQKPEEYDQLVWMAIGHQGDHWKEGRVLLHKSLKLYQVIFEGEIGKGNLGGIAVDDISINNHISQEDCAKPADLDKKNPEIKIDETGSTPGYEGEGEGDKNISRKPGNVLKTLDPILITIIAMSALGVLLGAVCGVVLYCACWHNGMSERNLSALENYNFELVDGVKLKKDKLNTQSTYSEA
SKN-1 block – suppressors of acrylamide-induced Pgst-4::GFP reporter in worms, primary screen, SKN-1 inhibitor project, whole organism, uHTS, GFP/RFP fluorescence ratio, strain VP596. inhibition, % at 21.8 µM. actives 0.49% (n = 360,000). C. elegans VP596 Pgst-4::GFP/RFP ratio, 24 h;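 active = interference check ratio from 0.5 to 1.5 plus GFP to RFP signal ratio inhibition reaching or exceeding a fixed threshold, cut at about 30% in these data, passing the limit was not always enough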
F508del corr – F508del CFTR correction, initial screen, CFBE line, single point; CFBE cells, YFP halide quenching; stimulated with forskolin plus potentiator P3; % fluorescence drop versus neutral controls; activity (quench increase), % at 7.58 µM; actives 0.36% (n = 350,000);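 active = mean added fluorescence quench of at least 8% versus neutral control, with both replicates also reaching 8%; inconclusive = only one of the mean or replicate conditions met; inactive = mean below 8% and not both replicates reaching 8%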;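 note: cells transiently co-express mutant CFTR-F508del with the halide-sensitive YFP; corrector assay measuring rescue of mutant channel to the surface after 24 h compound exposure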
MPTP counter – fluorescence retest of MPTP screen hits in isolated mitochondria, single concentration. shares compounds with MPTP inh. membrane potential, Rhodamine 123 fluorescence. actives 78% (n = 5,000). inhibition, % at 10 µM. AID 624504, 2012; in the data active = inhibition above about 22%;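 note: 0% = DMSO vehicle and 100% = positive control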
MPTP abs DR – mitochondrial permeability transition pore inhibitors, dose response, biochemical, absorbance, uHTS hits; isolated mitochondria swelling; IC50, µM; shares compounds with MPTP inh; actives 58% (n = 780); AID 651561, 2012; in the data active = IC50 below about 20 µM
MPTP counter DR – fluorescent counter-screen in isolated mitochondria, dose response, counter-screen for MPTP inhibitor project, biochemical, fluorescence, uHTS hits | isolated mitochondria counterscreen, fluorescence read-out | IC50, µM | actives 49% (n = 780) | shares compounds with MPTP inh; in the data active = IC50 below about 80 µM
An asterisk follows results filed as active; i = inactive; ? = inconclusive; nt = no result given; ! = not confirmed by another sample. A selection: hits, their analogues and other compounds. The true share with any hit is near 2.7%.

SMILES | ATG4B inhibitor | MPTP inh | CendR NRP1 mod | SKN-1 block | F508del corr | MPTP counter | others
Cc1sc(NC(=O)/C=C/c2ccco2)c(C(=O)OC(C)C)c1C | 6.1 | 52.2* | -0.7 | 7.9 | nt | 0.8 | MPTP abs DR=>100;MPTP counter DR=>80
Cc1cc(N2CCCCC2)nc(NCc2ccccc2)n1 | 5.9 | 55.3* | 0.7 | 17.5 | nt | 88.5*
CCOC(=O)c1sc(NC(=O)Nc2ccccc2F)nc1C | 0.8 | 57.7* | -2.1 | 1.7 | nt | 68.3*
Cn1c(-c2ccc(Br)o2)nc2cc(Br)ccc21 | -10.8 | 63.5* | -14.4 | 42.8* | nt | -7.8 | MPTP abs DR=i;MPTP counter DR=>80
COCCNC(=O)C1(C)C=CC2(CCCCC2)N1C(=O)c1ccccc1 (stereo not given) | 4.3 | 0.4 | 4.3 | 15.1 | -1.4 | nt
N/C(=N\N=C/c1ccc(Br)cc1)N/N=C\c1ccc(Br)cc1 | -0.7 | 58.7* | 2.6 | 26.3 | 1.4 | -6.2 | MPTP abs DR=i;MPTP counter DR=37.4*
C[C@H](CO)N1C[C@H](C)[C@@H](CN(C)Cc2ccc(Cl)c(Cl)c2)Oc2ccc(NC(=O)CCCN(C)C)cc2CC1=O | nt | nt | nt | nt | -1.1 | nt
CC(=O)NCCNc1nc(NCc2cccs2)nc2ccsc12 | nt | 0.2 | -1.8 | -14.6 | 0.2 | nt
COc1cccc(S(=O)(=O)NCc2ccc(C(=O)Nc3ccc(Cl)c(Cl)c3)cc2)c1 | -8.9 | 2.2 | 7.1 | 6.5 | nt | nt
O=C(Nc1cccc(F)c1)N1C[C@H]2[C@@H](c3ccccc31)[C@@H](CO)N2C(=O)c1ccccc1F | nt | nt | nt | nt | -3.4 | nt
COc1ccc(NC(=S)Nc2cccc(C(F)(F)F)c2)c(C)c1 | -7.5 | 78.2* | 15.8 | 7.6 | -4.2 | 104.0*
O=C(N[C@@H]1C=C[C@@H](CC(=O)N2CCOCC2)O[C@@H]1CO)c1ccc2c(c1)OCO2 | nt | nt | nt | nt | -0.9 | nt
Cc1ccccc1C(=O)NN1C(=O)CSC1=S | 1.7 | 3.2 | 0.4 | -1.2 | 0.6 | nt
CS(=O)(=O)N1[C@H](C#N)[C@@H](c2ccc(-c3ccccc3F)cc2)[C@@H]1CO | nt | nt | nt | nt | 1.9 | nt
Clc1ccc2[nH]cc(-c3nnnn3-c3ccccc3)c2c1 | -24.8 | 75.6* | 5.6 | 7.2 | nt | 82.4*
O=C(Nc1ccncc1)Nc1ccc(Cl)cc1 | 0.1 | 55.1* | -3.5 | 5.0 | 2.4 | 97.7*
CC(C)N1CC2(CC(c3ccc(Cl)cc3Cl)=NO2)CN1C(=O)c1ccc(C(C)(C)C)cc1 (stereo not given) | nt | 51.5* | -4.0 | 6.8 | -2.0 | 13.5 | MPTP abs DR=8.84*;MPTP counter DR=29.1*
Cn1ccnc1SCc1cc(=O)[nH]c2ccccc12 | -3.2 | 87.0* | -14.3 | 8.5 | -0.7 | 87.2*
CCCCNc1c(-c2ccc(OC)c(SC(C)CC)c2)nc2ccc(C)cn12 (stereo not given) | 9.7 | 59.3*! | -4.9 | -7.6 | 2.8 | 98.5*
C=CC[n+]1c(-c2ccc(OC)cc2)csc1NNC(=O)Nc1ccccc1 | -20.5 | 71.2* | 1.1 | 15.2 | 0.5 | 59.2*
Cc1noc(C)c1NC(=O)Nc1ccc2c(c1)CC(=O)N([C@@H](C)CO)C[C@H](C)[C@H](CN(C)Cc1ccc(C(=O)Nc3ccccc3N)cc1)O2 | nt | nt | nt | nt | -0.6 | nt
COc1ccc(NC(=S)Nc2cccc(Cl)c2)cc1OC | 9.5 | 7.9 | 6.7 | 12.7 | 1.0 | nt
O=C(Nc1ccc(F)cc1)OCCN1CCN(Cc2ccccc2)CCC1=O | -1.7 | 16.6 | -15.8 | -1.5 | 0.3 | nt
Cc1ccc(OC/C(O)=C(\C#N)c2nc3ccccc3s2)cc1 | 9.4 | 73.3* | 6.4 | 3.9 | -2.1 | 43.4*
CCCCCCCCCc1nc2sc3c(c2c(=O)n1NC(=O)c1ccccc1[N+](=O)[O-])CC(C)(C)OC3 | -9.6 | 86.6* | 3.6 | -3.7 | -0.5 | 62.8*
CCCNC(=O)Nc1ccc2c(c1)C(=O)N(C)C[C@@H](OC)[C@@H](C)CN(Cc1cccnc1)[C@@H](C)CO2 | nt | nt | nt | nt | -0.9 | nt
CCOc1ccc(-n2c(C)nc3cc(C(=O)NCc4ccco4)ccc32)cc1 | 2.9 | 1.2 | -11.0 | 19.3 | nt | nt
CC(C)(C)c1cccc(P(=O)(c2ccccc2)c2ccccc2)c1O | -2.5 | 1.2 | -1.3 | 0.9 | 1.9 | nt
CO[C@@]12[C@H](COC(N)=O)C3=C(C(=O)C(C)=C(N)C3=O)N1C[C@@H]1N[C@@H]12 | -3.3 | -3.7 | 1.1 | 8.7 | 0.8 | nt
